# Results taken from the supplement of paper PMC3334620.
# Whole data set: some 33,000 sequences, median “E-score (-0.5 to 0.5)” near -0.015, cut for the highest 2% near 0.3. This excerpt belongs to a sample that is enriched for the highest values.
# Target: T1, Abf1 (UniProt P14164)
# T1 sequence: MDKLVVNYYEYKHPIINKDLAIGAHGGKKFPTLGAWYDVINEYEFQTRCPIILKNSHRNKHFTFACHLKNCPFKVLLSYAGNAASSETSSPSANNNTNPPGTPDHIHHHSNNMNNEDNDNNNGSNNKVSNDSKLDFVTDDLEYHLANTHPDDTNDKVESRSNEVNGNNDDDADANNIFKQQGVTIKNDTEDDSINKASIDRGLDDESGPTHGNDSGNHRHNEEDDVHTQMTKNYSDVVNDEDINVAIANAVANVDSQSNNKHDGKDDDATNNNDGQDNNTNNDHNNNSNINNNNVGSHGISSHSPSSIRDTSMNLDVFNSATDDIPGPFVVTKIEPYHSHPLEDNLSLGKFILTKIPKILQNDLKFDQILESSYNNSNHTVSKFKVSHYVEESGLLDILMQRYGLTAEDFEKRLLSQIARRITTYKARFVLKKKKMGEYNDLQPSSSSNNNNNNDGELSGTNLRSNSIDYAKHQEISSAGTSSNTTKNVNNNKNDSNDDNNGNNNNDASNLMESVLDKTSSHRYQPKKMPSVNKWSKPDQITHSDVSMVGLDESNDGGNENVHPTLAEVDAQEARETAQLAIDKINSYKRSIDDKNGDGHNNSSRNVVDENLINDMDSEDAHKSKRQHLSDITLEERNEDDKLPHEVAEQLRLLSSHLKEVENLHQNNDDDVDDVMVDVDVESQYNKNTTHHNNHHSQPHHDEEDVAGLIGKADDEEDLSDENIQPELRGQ
# Assay: PBM E-score (8-mer binding enrichment) (E-score (-0.5 to 0.5)); higher = stronger / more preferred TF binding
# Settings: protein concentration: 200 nM; construct: GST-full length
# Method: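 Universal 'all 10-mer' protein binding microarrays (Agilent AMADID 015681) probed with GST-tagged S. cerevisiae TFs (full-length or DBD) made by in vitro transcription/translation (PURExpress), about 100-200 nM. Bound TF was detected with fluorescent anti-GST. Each ungapped 8-mer (which stands for itself and its reverse complement) is scored by the PBM enrichment score (E-score), a modified Wilcoxon-Mann-Whitney statistic from -0.5 to +0.5, computed with the Universal PBM Analysis Suite. Scale: above 0.35 generally sequence-specific binding.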
row,Sequence,PBM E-score
1,ATGATCCA,0.0885
2,AACGATTA,0.172
3,AAAATGGC,0.0419
4,CACGAGTC,0.0257
5,ACCCGTAA,0.0373
6,ATAAATAT,0.316
7,ACGAAACC,0.196
8,CGTCCATC,0.0706
9,AGTTCGTC,0.164
10,AGGTAATG,0.0091
11,ACGCCAGA,-0.081
12,CTCACTTA,0.14
13,AAGGACAT,0.0941
14,GATCGTCA,0.277
15,CCAGCCAC,-0.0544
16,CATGTCAC,0.383
17,CTTGTGGA,-0.249
18,AATGACAA,0.397
19,AAAGGCAG,0.17
20,ACGACAGA,0.308
21,GATGTCCC,0.209
22,ATCTCGCG,0.206
23,CTATCACA,0.199
24,AAGTACGA,0.151
25,TCTTCTCA,0.0808

row,Sequence,PBM E-score
1,TCGTGCAA,0.361
2,AAAACGCA,0.00195
3,CTGTCACC,0.174
4,CGTATAAG,0.349
5,GCGTATAA,0.154
6,AGGTGTCA,-0.0121
7,TGTATCAA,-0.0209
8,CGAACAGC,-0.165
9,AGTATATA,0.31
10,AAATAATT,0.212
11,CGACGTAA,0.123
12,GGCTCGAC,-0.0785
13,GCCTAGGA,-0.178
14,AAAGAGGA,-0.237
15,AATATCGG,0.187
16,AGTGACTG,0.175
17,CTTCGTAC,0.414
18,TGTACTAA,0.0702
19,AACATTTA,0.0911
20,CACGGCTA,0.307
21,CTAAGTGA,0.327
22,CATGATAG,0.0986
23,TACAGGGA,-0.19
24,ACTCTGAC,-0.0634
25,TTGACAAA,0.182

row,Sequence,PBM E-score
1,CAAGATCA,0.16
2,CACTGCAA,0.0215
3,ACTCGTGA,0.162
4,ACGCAGTC,-0.224
5,ATGTGATC,0.18
6,CCTTAAGC,-0.123
7,AACTGCTG,-0.0316
8,ACGACTAG,0.0858
9,ACGTGATG,0.215
10,CATGACGA,0.374
11,CATCACTA,0.351
12,GTCGTAAA,0.184
13,GCGTGACC,0.108
14,AATGACGC,0.106
15,TAGTGTCA,0.117
16,CACGTCAA,0.0325
17,ATATCAAA,0.0352
18,AGTACGGC,0.224
19,AATTACGA,0.186
20,AAAACGAA,0.167
21,CTGCCGTA,0.122
22,CGCCCGCG,-0.0644
23,CATACGGC,0.346
24,GACATTAA,0.227
25,ATTATTAG,0.164

row,Sequence,PBM E-score
1,CACGCTCC,-0.00778
2,ACGTACGC,0.114
3,AACCAGCC,-0.0913
4,CATGATGA,0.365
5,AAAGTATA,0.101
6,GCGTCATA,0.138
7,AGGATCTC,-0.0704
8,AGTGTTCA,-0.11
9,GGATATAC,-0.053
10,AGACGACG,0.235
11,GTTAACGA,0.252
12,GAAACCAC,-0.124
13,ATCCACAC,-0.103
14,GCAGGCAC,-0.145
15,AAACTCGC,-0.0402
16,ATGATGAC,0.306
17,TAATGAGA,0.0631
18,GAGTGCCA,-0.212
19,AGACGTGA,0.227
20,GCCGACGA,0.176
21,TAGACGGA,0.122
22,AACCACAT,0.182
23,ATGTTCGC,0.00598
24,CAGACGAA,0.324
25,CAAACGGG,-0.0186

row,Sequence,PBM E-score
1,CCGTACAA,0.432
2,CGAAGCCG,-0.0718
3,GTATGTCA,0.394
4,GGGCTACC,-0.186
5,ACGATCGG,0.168
6,AGACGGCG,0.306
7,ATTTTACC,0.11
8,CGTTACAG,-0.0224
9,ATTATGTC,0.303
10,GCGGAAAC,-0.206
11,ACAACTTA,0.0805
12,CTAGATCA,0.161
13,CATGGCGG,-0.0941
14,AAACGACA,0.321
15,AACGACGG,0.249
16,CCCCCAGA,-0.326
17,CCATATCA,0.163
18,AATGATGA,0.282
19,AAGATATG,0.283
20,GGACGTCA,0.0888
21,TATACGAA,0.368
22,GCAAAAAC,0.0419
23,GATGATAC,0.297
24,CTATGCAC,0.178
25,CCTACGAA,0.253

row,Sequence,PBM E-score
1,TGAGAGCA,-0.0853
2,CGATACAG,-0.0796
3,CGAGAGAA,0.0467
4,CATCGTCA,0.297
5,CAATGATC,0.31
6,CGTTTATC,0.297
7,ACGAGCAT,0.00886
8,ACGATATC,0.321
9,AAGATAAA,0.132
10,TGGTACCA,-0.123
11,CAGAATTC,0.0421
12,AAACTCCT,-0.13
13,CGAAGGGC,-0.116
14,AATGACAC,0.227
15,AGGCACGG,0.062
16,AAGTCACG,0.268
17,CACGACAC,0.296
18,GCGAACAA,0.0737
19,CGTCCTAC,-0.0375
20,CATCGCGA,0.2
21,AACGGACT,-0.0919
22,ACGATGAA,0.2
23,CGGATAGA,0.147
24,AGGTCGAT,0.132
25,ACTGATGA,0.19

row,Sequence,PBM E-score
1,AAATATCA,0.376
2,CGACGAAC,0.168
3,CATGTAAG,-0.112
4,GATCACCC,0.261
5,CGCCGTCC,0.308
6,AAATTCGC,0.0441
7,TACGATCA,0.208
8,CCTGATAA,0.1
9,CGTCATCC,0.167
10,GTACAAAA,0.344
11,CATGAACC,-0.00224
12,AGCGATAT,0.352
13,ACCGTATG,0.27
14,ATAATCAC,0.331
15,ATCACGTA,0.218
16,CAATGATA,0.322
17,TCACACAA,0.0163
18,ATCGCGAA,0.199
19,ATTCCGAA,0.0789
20,ATGTAGGG,-0.256
21,GGAGATGA,0.16
22,GTCATCAC,0.334
